“And” between values parts separate entries of the source, which are not always exact repeats. Equal entries are not always repeated. Compounds without any hit were thinned out: in the full panel of roughly 83,000, 20% have a hit.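 Testing used 96-well plates and a 48-hour single-concentration exposure. Example: -40 means 40% of the starting cells died.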 Values without a mark were called inactive. The source made the active and inactive calls.
Tested on: HCT-15 colon
Assay: NCI-60 one-dose screen, 48 h (100 = growth as untreated, 0 = no growth, -100 = all killed)
Settings: 10 µM
Procedure: Growth inhibition of the HCT-15 human tumor cell line is measured as a screen for anti-cancer activity. Cells are grown in 96 well plates and exposed to the test compound for 48 hours. Compounds are tested at a single concentration, which is 10^-5 M for most compounds. The reported endpoint is percent growth (GI% or GIPRCNT), where numbers from 0 - 100% represent growth inhibition, and numbers from -100% - 0 represent cell death. For example, a value of 40 represents 60% growth inhibition. A value of 0 means no net growth occurred over the course of the experiment. A value of -40 indicates 40% of cells at the beginning of the experiment died by the end of the experiment. A value of -100 means all cells are dead at the end of the experiment.
NCI-60 Human Tumor Cell Lines Screen was performed using the standard one-dose NCI protocol, which is described in more detail at https://dtp.cancer.gov/discovery_development/nci-60/default.htm.
Compounds with GIPRCNT values below 10 were considered active. Activity score was based on GIPRCNT using the following formula: […]
Score is 0 for GIPRCNT values of 100 or above, 50 for GIPRCNT values of 0, and 100 for GIPRCNT values of -100.

With `O=c1ccn2c(n1)OC1CC2OC1COC(c1ccccc1)(c1ccccc1)c1ccccc1` (stereo not given) as the compound, how does the growth read?
The growth was 97%.

Same assay, conditions: 10 µM unless noted

`CCOC(=O)c1ccc(N2C(=O)C(Cl)(c3ccccc3)C2c2ccco2)cc1` (stereo not given) was tested. Which growth did it give?
The growth was 67%.

Which growth does the source give for `CC1NC(C)c2ccc3ccccc3c2O1` (stereo not given) here?
Its growth is 106%.

Which growth does the source give for `Nc1ccccc1SC1CC(=O)N(c2ccc(I)cc2)C1=O` (stereo not given) here?
Its growth is 88.5%.

`CC(C)=NOC(C)C(=O)O` (stereo not given) was tested. Which growth did it give?
Its growth is 102%.

For `O=c1[nH]c(=S)[nH]n1C(=S)n1[nH]c(=S)[nH]c1=O`, which growth is on record?
The growth was 112%.

How did the growth turn out when `CC(C)(C)OC(=O)c1ccc(NCc2cc(O)ccc2O)cc1` was run?
The growth was -30.1% (active).

Which growth does the source give for `CC(O)CCNC(c1ccccc1)C(O)c1ccccc1` (stereo not given) here?
Its growth is 109%.

Which growth does the source give for `O=C(O)c1c2c(nc3ccccc13)Cc1ccccc1-2` here?
Its growth is 103%.

`O=C1C=CC(n2cc(F)c(=O)[nH]c2=O)O1` (stereo not given) was tested. Which growth did it give?
The growth was 57.8%.

How did the growth turn out when `O=C(NC(=O)c1ccc(F)c(Cl)c1)NC1CC1` was run?
Its growth is 86.5% and 74.6%.

For `CC1(CO)CCCC1NCCNC1CCCC1(C)CO` (stereo not given), which growth is on record?
The growth was 96.8% and 99%.

Which growth does the source give for `CC(=O)Oc1cc(C)c(OC(C)=O)c(C)c1C` here?
Its growth is 98%.

Which growth does the source give for `CS(=O)(=O)c1nsc(N)n1` here?
The growth was 107%.

`N=c1sc2ccccc2n1CC(=O)O` was tested. Which growth did it give?
Its growth is 103%.

`CCOP(C)(=O)/C(Cc1ccc(OC)c(OC)c1)=N\O` (stereo not given) was tested. Which growth did it give?
Its growth is 104%.

With `O=S(=O)(O)c1ccc2cc(O)ccc2c1` as the compound, how does the growth read?
The growth was 112%.

How did the growth turn out when `COc1ccc2oc3cc(NCCN(C)C)ccc3c(=O)c2c1` was run?
Its growth is 90.6% and 67%.

How did the growth turn out when `Cc1cccc(Cl)c1N` was run?
Its growth is 109%.

For `NC(=O)Cc1nc(O)cc(=O)[nH]1`, which growth is on record?
The growth was 96.9%.

`N#CC1c2ccccc2C=CN1C(=O)c1ccccc1` (stereo not given) was tested. Which growth did it give?
Its growth is 111% and 104%.

For `COc1ccc(CCNC(=S)NN)cc1OC`, which growth is on record?
Its growth is 123%.

`CC(C)(C)OC(=O)NCCc1ccc(N)cc1` was tested. Which growth did it give?
The growth was 111%.

Which growth does the source give for `Cc1cc2ccccc2c2cc3ccccc3cc12` here?
Its growth is 82.4%.

How did the growth turn out when `Cc1cnc(N)s1` was run?
The growth was 105%.

Which growth does the source give for `C/C(=C\c1ccccc1)C(O)C(=O)c1nc2ccc([N+](=O)[O-])cc2[nH]c1=O` (stereo not given) here?
The growth was 100%.

With `Cc1cc(=NO)cc(C)n1O` as the compound, how does the growth read?
Its growth is 113%.

`CCC(=O)Oc1ccc(OCc2ccccc2)cc1` was tested. Which growth did it give?
Its growth is 103% and 97%.

For `COc1ccc(CCO)cc1`, which growth is on record?
The growth was 102%.

`O=C(O)c1cc(=O)[nH]c(=O)[nH]1` was tested. Which growth did it give?
Its growth is 102% and 97.9%.

`COC(=O)C(Cc1cn(C(C)=O)c2ccccc12)P(=O)(OC)OC` (stereo not given) was tested. Which growth did it give?
The growth was 103%.

Which growth does the source give for `Nc1ccc(Cl)c(S(=O)(=O)O)c1` here?
The growth was 101%.

How did the growth turn out when `N=C(N)N1CCc2ccccc2C1` was run?
Its growth is 109% and 103%.

`COc1ccc(S(=O)(=O)c2ccc(F)cc2)cc1` was tested. Which growth did it give?
Its growth is 95.6%.

How did the growth turn out when `CCCCCCCCCCCCCCCCC(=O)O` was run?
The growth was 102%.

For `CC(=O)/C(N=Nc1ccc(S(=O)(=O)c2ccc(N=N/C(C(C)=O)=C(/C)O)cc2)cc1)=C(\C)O`, which growth is on record?
Its growth is 106%.

For `CN(C)C(=S)N(C)C`, which growth is on record?
The growth was 102%.

For `CCCCCCC(C)CC1=C(O)c2ccccc2C(=O)C1=O` (stereo not given), which growth is on record?
The growth was 28.4%.

`CC(=O)Nc1ccc(OC(C)=O)cc1` was tested. Which growth did it give?
Its growth is 13.5% and 102%.

Same assay, conditions: 100 µM

Which growth does the source give for `O=c1ccn2c(n1)OC1CC2OC1COC(c1ccccc1)(c1ccccc1)c1ccccc1` (stereo not given) here?
The growth was 101%.
